Screening results from PubChem.
Most compounds without a hit are left out; they make up all but 19% or so of the library.
DT40 TDP1 CPT: DT40-hTDP1 cell growth loss with CPT | chicken DT40 Tdp1-/-;hTDP1 cells + 20 nM CPT, ATP luminescence, 48 h | actives 12% (n = 420,000) | Potency, µM (series often up to 46.2 µM), inactives show at the highest dose activity change, negative = growth inhibition, actives largely listed as inhibitors; further: potency means the concentration at half of the fitted maximal effect; nearly all actives have a fitted effect of over 55% in size
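Chicken DT40 Tdp1-/- cells stably complemented with human TDP1 were seeded at 400 cells/well in medium containing 20 nM camptothecin, exposed to pin-transferred compounds, and grown at 37 °C for at least 48 hr. Viability was read as ATP luminescence.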
Giardia kill: Giardia lamblia killing; AID 540267; activity change, % at 7.66 µM, hits read low; Giardia lamblia trophozoite viability; actives 0.15% (n = 340,000); in the data active means activity change below about -80%; inconclusive means between about -30% and that limit;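 further: parasites exposed to compound for two days anaerobically before the ATP read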
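Luminescence from cellular ATP indicates surviving trophozoites (100 cells/well) following 48 hrs anaerobic compound treatment at 37 deg C; signal develops 15-30 min at room temperature.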
ELG1 DNA repair: inhibitors of ELG1-dependent DNA repair in HEK293T cells; HEK293T ELG1-luciferase reporter, luminescence, 16 h; DNA damage induced by 5-fluorouridine; Potency, µM (highest dose often 46.1 µM), inactives show at the highest dose activity change, negative = inhibition, usual class: inhibitors; actives 2.3% (n = 330,000); further: potency means the concentration at half of the fitted maximal effect; nearly all actives have a fitted effect of over 55% in size
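Overnight (16 hr) co-exposure of 2,000 cells/well to 5-fluorouridine and compound at 37 °C preceded detection. Luciferase was quantified via ONE-Glo luminescence; loss of signal denotes inhibition.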
IL-1B inflam inh: blocks inflammasome-driven IL-1 beta release; THP-1 LPS/ATP IL-1B secretion, AlphaLISA, 16 h; stronger effect = lower value; activity change, % at 57.5 µM; actives 4.7% (n = 360,000); AID 743279; in the data active means activity change below about -50%; inconclusive means mostly about -30% to -49%
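THP-1 cells pretreated 1 hr with compounds (up to 57.5 uM final), then stimulated with LPS (250 ng/mL final) plus ATP (1.25 mM final); secreted IL-1B measured by AlphaLISA after 16 hr, decreased signal indicating inhibition.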
DT40 TDP1 no CPT: qHTS for Inhibitors of human tyrosyl-DNA phosphodiesterase 1 (TDP1): qHTS in cells in absence of CPT; DT40 Tdp1-/- hTDP1 cells, no CPT, ATP luminescence, 48 h; Potency, µM (titrated, usually from 46.2 µM), without a hit: top-dose activity change, negative = growth inhibition, actives largely listed as inhibitors; actives 15% (n = 420,000); AID 686978, 2013; further: potency means the concentration at half of the fitted maximal effect; nearly all actives have a fitted effect of over 55% in size
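A cellular qHTS used chicken DT40 cells lacking endogenous Tdp1 but carrying stably transfected human TDP1. Compounds were applied without camptothecin, and cell growth kinetics were judged by ATP-dependent luminescence after ≥48 hr.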
TDP1 block: inhibitors of human tyrosyl-DNA phosphodiesterase TDP1; recombinant TDP1, AlphaScreen DNA substrate cleavage; Potency, µM (doses to about 130 µM), without a hit: at the highest dose activity change, negative = inhibition, most hits filed as inhibitors; actives 0.28% (n = 350,000); Q9NUW8; AID 485290; further: potency means the concentration at half of the fitted maximal effect; nearly all actives have a fitted effect of over 40% in size
Target sequence (Q9NUW8 whole entry, looked up): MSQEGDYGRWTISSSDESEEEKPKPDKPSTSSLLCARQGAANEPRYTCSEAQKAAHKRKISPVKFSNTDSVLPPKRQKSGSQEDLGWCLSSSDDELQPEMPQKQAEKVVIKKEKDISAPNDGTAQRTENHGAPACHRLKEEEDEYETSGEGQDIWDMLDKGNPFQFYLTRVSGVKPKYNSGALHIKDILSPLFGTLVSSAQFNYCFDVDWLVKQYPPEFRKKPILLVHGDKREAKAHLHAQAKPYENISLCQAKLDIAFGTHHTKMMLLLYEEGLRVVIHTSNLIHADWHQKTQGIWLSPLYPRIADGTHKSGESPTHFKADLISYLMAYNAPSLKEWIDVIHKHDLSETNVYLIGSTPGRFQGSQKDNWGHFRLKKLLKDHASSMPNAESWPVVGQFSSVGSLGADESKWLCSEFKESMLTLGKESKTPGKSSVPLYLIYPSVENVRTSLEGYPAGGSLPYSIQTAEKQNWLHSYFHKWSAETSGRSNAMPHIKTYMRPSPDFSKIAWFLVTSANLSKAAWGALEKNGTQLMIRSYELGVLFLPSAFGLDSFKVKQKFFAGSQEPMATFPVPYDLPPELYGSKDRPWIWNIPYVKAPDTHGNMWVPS
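Compounds were preincubated with Tdp1 (1 nM final) for 15 min at room temperature before substrate (15 nM final) started a 5 min reaction; beads (10 ug/ml final) were then added for 10 min before AlphaScreen detection.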
An asterisk follows results filed as active; ? = inconclusive; nt = no result shown; ! = repeats disagree; [ ] = dose if it differs, or a comment. Unless noted, the call rests on the fitted dose curve; in most records, active means well fitted curve in the direction sought with a large enough effect; inconclusive means small, poorly fitted or top-dose-only effect, or another doubt; inactive means no such curve, though single readings can be large; an effect the other way counts as inactive or inconclusive. On the % scale 0 is the no-effect control and ±100 the full control effect.

SMILES	DT40 TDP1 CPT	Giardia kill	ELG1 DNA repair	IL-1B inflam inh	DT40 TDP1 no CPT	TDP1 block
COc1ccccc1NC(=O)CN1C(=O)C(c2ccc(F)cc2)=NC12CCCCC2	?	nt	nt	nt	23µM*	5%
O=C(CSc1nnc(-c2ccncc2)o1)Nc1ccc(F)c(F)c1	0%	11	24%	-5	3%	2%
Cc1ccc(C)c(N2CCN(CCCNC(=O)c3cnn(-c4ccc(F)cc4)c3C3CCN(C(=O)OC(C)(C)C)CC3)CC2)c1	4.1µM*	nt	nt	nt	3.3µM*	10%
COc1ccc(C2Oc3ccccc3C3=C2C(c2cccs2)n2ncnc2N3)cc1 (stereo not given)	21µM*	-3	?	-15	23µM*	-8%
CC(=O)c1c(C)[nH]c(C(=O)Nc2ccc(C)c(C)c2)c1C	-3%	-1	?	-26	-2%	4%
CC(CNC(=O)CCn1c(=O)c2cccn2c2ccc(F)cc21)c1ccccc1 (stereo not given)	13µM*!	-4	7%	0	?	5%
CCCc1nc2ccccc2c(C(=O)OCC(=O)NC2CC2)c1CC	?	2	?	3	?	-4%
Cc1ccc(-n2c(-c3ccc(Br)cc3)c[n+]3c2CCc2ccc4cccnc4c2-3)cc1	0.29µM*	4	?	-105*	0.29µM*	6%
C[Si](C)(C)Cl	nt	nt	nt	nt	nt	12%
CNC(=O)Cn1nc(-c2ccc(C)cc2)c2ccccc2c1=O	?	-11	8%	24	15µM*	nt
O=C(O)c1ccc(/C=N/NC(=O)c2cc3c(ccc4ccccc43)o2)cc1	?	43	-5%	?	-18%	40µM*
O=C(NCc1ccccc1Cl)c1ccc2c(c1)NC(=O)C(CS(=O)(=O)Cc1ccc(Cl)cc1)N2 (stereo not given)	?	nt	nt	nt	?	13%
CCOc1ccc(OCC)c(NC(=O)c2ccc(-c3ccccc3)s2)c1	?	nt	nt	nt	?	5%
O=C(c1cccc(F)c1)N1CCC2(CCCN(c3cccc(-c4ccccc4)c3)C2)CC1	-3%	nt	nt	nt	?	nt
C=CCn1c(SCC(=O)Nc2cc(C)on2)nnc1-c1ccccc1F	-24%	11	-11%	-7	-25%	2%
N#C/C(=C\c1ccc(O)c([N+](=O)[O-])c1)c1nc2ccccc2s1	26µM*	?	-16%	31	16µM*	9%
c1ccn2cc(C34CC5CC(CC(C5)C3)C4)nc2c1	?	3	1%	6	18µM*	4%
COc1ccc(-c2csc(N(CCCN(C)C)C(=O)c3ccc(C(C)(C)C)cc3)n2)cc1	?	-12	?	-80*	?	8%
CCOC(=O)C1(C)CCN1C(=O)c1cccc(C#N)c1 (stereo not given)	?	nt	nt	7	-1%	nt
CC(=O)Nc1ccc(Nc2nc(C)nc3c2oc2ccccc23)cc1	?	-20	?	19	?	7%
OCCNCc1cc(Br)ccc1OCc1ccc(Cl)cc1	21µM*	4	-15%	?	29µM*	5%
CCOC(=O)c1ccc(Nc2c(-c3ccc(O)c(OC)c3)nc3nc[nH]n23)cc1	12µM*	nt	nt	nt	16µM*	5%
CC(C)(C)C(=O)O/N=C(\N)c1ccc(Br)cc1	-6%	0	12%	7	?	-6%
CCCCn1c2ccc(F)cc2c2nnc(SCCN(CC)CC)nc21	21µM*	nt	nt	nt	26µM*	2%
CCn1c(SCC(=O)OC(C)C)nnc1-c1ccccc1	4%	-16	-9%	-64*	-4%	-9%
SMILES	DT40 TDP1 CPT	Giardia kill	ELG1 DNA repair	IL-1B inflam inh	DT40 TDP1 no CPT	TDP1 block
O=C(Nc1ccc(S(=O)(=O)NCc2ccco2)cc1)c1ccc2ccccc2n1	?	-6	?	-11	21µM*	0%
COc1ccc(-n2nc3c(N4CCCC(C(=O)NCc5cccc(F)c5)C4)nnc(C)c3c2C)cc1 (stereo not given)	8.2µM*	nt	nt	nt	13µM*	6%
O=C(C1=C[C@H](C2CC2)C[C@H](OCCCCO)O1)N1CCN(Cc2ccc3c(c2)OCO3)CC1	?	-6	-15%	-25	-27%	-1%
Cc1ccc(NC(=O)C2CCC2)cc1S(=O)(=O)N1CCCCCC1	?	18	-25%	-8	26µM*	0%[0.505 µM]
O=C(NCc1ccc(F)cc1)C1CCN(S(=O)(=O)c2ccc(N3CCCC3=O)cc2)CC1	?	nt	nt	9	16µM*	nt
CC1(C(=O)NCCc2c[nH]c3ccccc23)CCN1Cc1ccccc1OC(F)F (stereo not given)	18µM*	nt	nt	-20	?	nt
O=C1C=C(Nc2ccc(Cl)cc2Cl)CC(c2ccco2)C1 (stereo not given)	3.7µM*	13	?	-2	4.1µM*	-3%
O=C(NCCc1ccc(Cl)cc1)C1CCCN(c2ncnc3c2nc2n3CCCCC2)C1 (stereo not given)	?	-9	?	42	?	5%
CCOc1ccc(C(=O)c2cn(CC(=O)Nc3ccc(OC)cc3)c3cc4c(cc3c2=O)OCCO4)cc1	?	nt	nt	nt	-26%	1%
O=C(c1cccc(Cl)c1)c1nn(-c2ccccc2)c(=O)cc1C(F)(F)F	16µM*	-5	?	-102*	?	6%
Cc1ccc(NC(=O)CCN2C(=O)c3ccccc3Sc3ncccc32)cc1	16µM*	16	17%	23	16µM*	2%
CCNC(=S)N(CCc1c(C)[nH]c2ccc(C)cc12)Cc1cccnc1	?	-12	-2%	-1	29µM*	nt
